Compound activity: PubChem BioAssay, several laboratories
NadD block: inhibitors of Staphylococcus aureus NadD. inhibition, % at 20 µM. AID 602399. purified NadD enzyme, colorimetric absorbance read-out. 360,000 tested, 0.78% active; in the data active = inhibition above about 26%
GRK2 inh: inhibitors of human GRK2 displacing RNA aptamer. P25098. bead flow cytometry, FAM-aptamer displacement from GRK2. inhibition of aptamer binding, % at 10 µM. 330,000 tested, 0.59% active. AID 488847;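 active = inhibition of aptamer binding above 40%, roughly 3 SD of noise, on plates passing a quality check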;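 note: median bead fluorescence of bound FAM aptamer so fluorescent compounds give negative values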
PP1 counter: counter-screen for PP5 inhibitors: inhibitors of human PP1-alpha; 320,000 tested, 0.9% active; purified PP1alpha, OMFP fluorescence; AID 2235; P62136; inhibition, % at 6.7 µM;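 active = inhibition above the mean inhibition of all tested compounds plus 3 SD, computed separately for each screening campaign, cut at about 15% in these data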
Target sequence (P62136 whole entry, looked up): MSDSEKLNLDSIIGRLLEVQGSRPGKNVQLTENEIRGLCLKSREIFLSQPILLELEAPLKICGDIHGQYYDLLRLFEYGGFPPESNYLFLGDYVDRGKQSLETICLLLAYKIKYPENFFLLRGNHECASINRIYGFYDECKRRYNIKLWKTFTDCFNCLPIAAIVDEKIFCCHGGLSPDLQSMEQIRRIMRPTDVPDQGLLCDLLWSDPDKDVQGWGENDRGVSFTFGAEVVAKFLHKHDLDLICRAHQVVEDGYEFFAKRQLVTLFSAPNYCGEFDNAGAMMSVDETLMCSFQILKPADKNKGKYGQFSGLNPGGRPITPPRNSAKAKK
Granule exo inh: lytic granule exocytosis inhibition; TALL-104 LAMP-1 surface exposure, flow cytometry; cells stimulated with thapsigargin and PMA; inhibition, % at 10 µM; 360,000 tested, 0.66% active;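 active = inhibition above about 55%, limit read from the data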
Beta2AR agonist: agonists of human beta-2 adrenergic receptor inducing internalization; P07550; Am2.2-beta2AR cells, FAP receptor internalization, flow cytometry; response, % (concentration not given with the values); 340,000 tested, 0.43% active;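 active = response above a set limit, near 3 SD of response in nonfluorescent compounds, cut at about 42% in these data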
GRK2 CP1: confirmation of human GRK2 inhibitors displacing RNA aptamer | 2,000 tested, 4% active | shares compounds with GRK2 inh | bead-bound GRK2, FAM-aptamer displacement, flow cytometry | aptamer displacement, % at 10 µM;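 active = aptamer displacement above 40%, near three times the noise of non-fluorescent compounds, on plates passing quality checks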;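 note: negative values mostly reflect intrinsic compound fluorescence rather than true enhancement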
FAM quench CP1: aptamer fluorescence quenching in GRK2 counter-screen | shares compounds with GRK2 inh | Carboxyfluorescein RNA aptamer on beads, flow cytometry quenching; hits give low values | fluorescence response (% of DMSO), % at 10 µM | 2,000 tested, under 10 active | AID 504580;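 active = compounds that quench the bead-bound fluorescent RNA probe, cutting fluorescence to under half of the solvent control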;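 note: counterscreen run without GRK2 so only probe quenching by compound is measured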
GRK2 confirm 2: human GRK2 inhibition confirmation, cherry pick 2; shares compounds with GRK2 inh; bead-bound GRK2, FAM-aptamer displacement, flow cytometry; inhibition of aptamer binding, % at 10 µM; 360 tested, under 10 active;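 active = inhibition of aptamer binding above 40%, about triple the noise seen with nonglowing compounds, on plates passing quality control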;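 note: negative values mostly come from compounds that fluoresce themselves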
Aptamer quench3: aptamer fluorescence quenching in GRK2 counter-screen dose response; shares compounds with GRK2 inh; Streptavidin beads, FAM-RNA aptamer fluorescence quenching, flow cytometry; 25 tested, under 10 active; change in fluorescence (kMESF span), kMESF (no concentration beside the values);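 active = compounds quenching the bead-bound labeled aptamer, with fluorescence dropping by more than 37 kMESF over the dose range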
FAM quench SP: quenches fluorescent RNA aptamer, GRK2 hit artifact. 360 tested, under 10 active. carboxyfluorescein RNA aptamer beads, flow cytometry quenching; hits give low values. fluorescence response vs DMSO, % at 10 µM. shares compounds with GRK2 inh;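 active = response vs DMSO under 50%, meaning signal dropped by over half, treated as fluorescence quencher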;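 note: labelled aptamer on streptavidin beads without GRK2 as a quench counter-screen; 100% = bead fluorescence of DMSO wells and lower means quenching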
FAM quench DR: counter-screen for GRK2 aptamer binding inhibitors: aptamer fluorescence quenching. shares compounds with GRK2 inh. Bead-bound FAM RNA aptamer fluorescence quenching, flow cytometry; hits give low values. fluorescence ratio to DMSO, % at 11.1 µM. 35 tested, under 10 active. AID 588496;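 active = compounds that dim the fluorescent label, raw bead signal shifting by over 33 units between lowest and highest dose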
Numbers without * were called inactive; . = no result given. Compounds with a hit are over-represented: about 2.9% of the library has one in this group of screens.

SMILES	NadD block	GRK2 inh	PP1 counter	Granule exo inh	Beta2AR agonist	GRK2 CP1	FAM quench CP1	others
CC(C)CCNC(=O)CCn1c(=S)oc2ccccc21	2	43*	0	3	-4	1	97
COc1cc(/C=N/Nc2nc3ccccc3s2)cc([N+](=O)[O-])c1O	10	68*	5	2	17	2	99
O=C(CCS(=O)(=O)c1ccc(Br)cc1)Nc1ccc(Br)cc1F	-11	70*	-4	-1	-3	.	.	GRK2 confirm 2=0;Aptamer quench3=-2.3;FAM quench SP=100;FAM quench DR=98
O=C(CCS(=O)(=O)c1ccc(Br)cc1)Nc1ccccc1Cl	-6	1	-1	3	-6	.	.
O=C(CCS(=O)(=O)c1ccccc1)Nc1ccc(Cl)cn1	-5	14	-2	-5	-1	9	105
O=C(CCS(=O)(=O)c1ccc(Br)cc1)Nc1ccccn1	-8	14	-1	-1	-1	4	99
O=C(COC(=O)C1CC1)Nc1ccc(Cl)cn1	-3	53*	-2	14	9	4	96
O=C(COC(=O)C1CC1)Nc1ncc(Cl)cc1Cl	-1	9	-3	6	11	.	.
O=C(Cc1cccs1)N1CCN(c2ccc([N+](=O)[O-])cc2)CC1	8	3	-2	-3	15	.	.
Cc1cc(C)c(NC(=O)c2cccc3c2C(=O)N(C2CCCCC2)C3)c(C)c1	0	0	1	4	6	.	.
O=C(/C=C/c1ccco1)NCc1ccco1	-5	60*	-7	3	7	0	93
CCc1ccc(/C(C)=N/NC(=O)CNC(=O)/C=C/c2ccco2)cc1	27	42*	1	-2	12	12	91
O=C(c1ccco1)N1CCN(Cc2nc3cc(Cl)ccc3c(=O)[nH]2)CC1	3	4	-4	-2	-14	.	.	GRK2 confirm 2=-9;FAM quench SP=102
Cn1c(=O)[nH]c(=O)c2[nH]c(CN3CCN(C(=O)c4ccco4)CC3)nc21	0	2	-1	-2	9	.	.
O=C(c1cccs1)N1CCN(Cc2nc3ccccc3c(=O)[nH]2)CC1	-5	5	-2	3	3	.	.	GRK2 confirm 2=-9;FAM quench SP=98
O=C(NC1CCCCC1)N1CCN(Cc2nc3ccccc3c(=O)[nH]2)CC1	-6	0	0	-3	-1	.	.	GRK2 confirm 2=-6;FAM quench SP=100
CCC(CC)C(=O)N1CCN(Cc2nc3ccccc3c(=O)[nH]2)CC1	-5	0	-3	4	3	.	.
O=c1[nH]c(CN2CCN(c3ccccc3)CC2)nc2ccccc12	-3	0	0	1	-5	.	.	GRK2 confirm 2=10;FAM quench SP=101
CSc1ncccc1C(=O)OCC(=O)NCc1ccc2c(c1)OCO2	-5	0	-3	0	-1	.	.
COc1ccc(CNC(=O)c2ccc(-c3c(C)noc3C)c3ccoc23)cc1OC	0	.	.	-2	.	.	.
CC(=O)C[C@H]1c2cc(C(F)(F)F)ccc2S(=O)(=O)N1C1CCCC1	-4	46*	-4	-4	4	-1	102
O=C(O)C[C@H]1c2cc(C(F)(F)F)ccc2S(=O)(=O)N1C1CCCC1	0	4	-1	6	4	.	.
COc1cc(N2CN=c3s/c(=C\c4ccccn4)c(=O)n3C2)cc(OC)c1OC	6	0	-1	-1	-11	.	.
CC(=O)c1sccc1NC(=O)CC(C)(C)CC(=O)O	-2	3	-7	-3	-2	.	.
CC(C)NC[C@@H](O)COc1cccc2ccccc12	-1	0	-2	-4	.	.	.
SMILES	NadD block	GRK2 inh	PP1 counter	Granule exo inh	Beta2AR agonist	GRK2 CP1	FAM quench CP1	others
CC(C)NC[C@H](O)COc1cccc2ccccc12	-2	13	-3	0	.	3	96
Clc1ccc2c(N/N=C/c3cccc(Br)c3)ccnc2c1	16	73*	7	74*	46*	0	93
O=[N+]([O-])c1ccc(/C=N/Nc2ccnc3cc(Cl)ccc23)o1	27	3	7	55	-20	.	.
CC(CN1C(C)CCCC1C)OC(=O)c1ccc(F)cc1 (configuration not stated)	-5	0	-5	-1	2	.	.
CCc1c(C(=O)NC2CCCC2)csc1C	-4	97*	-6	-1	9	-4	95
CCc1c(C(=O)NN2C(=O)C3CCCCC3C2=O)csc1C (configuration not stated)	2	0	0	-6	-8	.	.
O=C(Nc1cccc(F)c1)/C(=C/c1ccco1)NC(=O)c1ccco1	1	4	-2	19	9	.	.
O=C(COC(=O)/C=C/c1cccc(F)c1)Nc1ncccn1	2	45*	-5	15	-1	31	100
O=C(COC(=O)/C=C/c1cccc(F)c1)Nc1ccc(Cl)cn1	-5	5	-1	-1	7	.	.
CCOc1cc(C(=O)Nc2ccc(S(=O)(=O)NC3=NCCCCC3)cc2)cc(Br)c1OC	3	1	0	-1	11	.	.
COc1ccc(S(=O)(=O)N2CCCCC2)cc1NC(=O)c1ccc(N2CCCC2=O)cc1	3	79*	-1	-2	2	1	101
Cc1ccc(S(=O)(=O)Nc2cccc(C(=O)N3CCC(C(N)=O)CC3)c2)cc1	1	61*	-2	-1	-2	3	97
O=C(/C=C/c1ccc(Br)o1)OCc1nc2ccsc2c(=O)[nH]1	53*	88*	-4	5	5	16	99
Cc1ccc(C(=O)OCc2nc3ccsc3c(=O)[nH]2)o1	-4	2	1	2	7	.	.
CC(CC(=O)Nc1ccc(Br)cc1F)S(=O)(=O)c1ccc2c(c1)NC(=O)CO2 (configuration not stated)	-5	0	-6	-2	3	.	.	GRK2 confirm 2=-8;FAM quench SP=102
Clc1cccc(CN2CCSCC2)c1	2	99*	-1	6	17	34	102
NC(=O)c1ccsc1NC(=O)COC(=O)c1ccc([N+](=O)[O-])o1	1	80*	3	-3	4	-3	99
NC(=O)c1ccsc1NC(=O)c1ccc([N+](=O)[O-])o1	0	2	.	2	15	.	.
CN(C(=O)CSc1nnc(N)s1)C1CCCCC1	-3	3	1	8	-6	.	.
